Screening data: PubChem BioAssay, National Center for Advancing Translational Sciences (NCATS)
Most compounds without a hit are left out; they make up all but 11% or so of the library.
G9a block = blocks human histone lysine methyltransferase G9a; G9a H3K9 monomethylation, AlphaScreen, 2 h; Potency, µM (series often up to 102 µM), inactives show top-dose activity, negative = inhibition, hits mostly inhibitors; 350,000 compounds, 8.8% hits; Q96KQ7; also: potency is read from the fitted curve at half-maximal effect; % is scaled to controls: 0 for no effect and ±100 for the full control effect; nearly all actives have a fitted effect of over 75% in size
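AlphaScreen read-out: biotin-H3K9 peptide (500 nM) methylation by 20 nM enzyme with 20 uM SAM, 2 h at room temperature after 15 min compound preincubation; anti-monomethyl H3K9 antibody plus donor/acceptor beads, 10 min dark.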
PI5P4Ka inh = blocks human PI5P4K alpha kinase activity; P48426; PI5P4Kalpha enzyme, ADP-Glo luminescence, 60 min; active compounds read low; max response, %; 330,000 compounds, 1.2% hits; AID 652105; active = max response of -50% or lower; inconclusive = between -30% and -50%; inactive = -30% or higher; also: value at the top dose of about 77 µM; % is scaled to controls: 0 for no effect and ±100 for the full control effect
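ADP-Glo luminescence end-point after a 60 min room-temperature kinase reaction. PI5P4Kalpha and substrate in HEPES pH 7.4 buffer with EGTA, 0.1% CHAPS and 5% DMSO; ATP at 5 microM final.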
L3MBTL1 inh = blocks human L3MBTL1. 230,000 compounds, 0.66% hits. Q9Y468. Potency, µM (series often up to 57.1 µM), for inactives: top-dose activity, negative = inhibition, usual class: inhibitors. AlphaScreen L3MBTL1–H3K9me1 peptide binding; also: potency is read from the fitted curve at half-maximal effect; % is scaled to controls: 0 for no effect and ±100 for the full control effect; nearly all actives have a fitted effect of over 60% in size
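L3MBTL1 (50 nM) pre-complexed 30 min with biotinylated H3(1-15)K9me1 peptide (75 nM), then compounds added for 30 min at room temperature; AlphaScreen streptavidin donor/nickel chelate acceptor beads (10 ug/mL final) read after 30 min dark incubation.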
BAZ2B block = inhibitors of human BAZ2B bromodomain; Q9UIF8; AlphaScreen BAZ2B-H3K14Ac peptide displacement; Potency, µM (series often up to 114 µM), for inactives: top-dose activity change, negative = inhibition, hits mostly inhibitors; 360,000 compounds, 4.4% hits; AID 504333; also: potency is read from the fitted curve at half-maximal effect; % is scaled to controls: 0 for no effect and ±100 for the full control effect; nearly all actives have a fitted effect of over 60% in size
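Inhibition is scored as reduced AlphaScreen emission. The BAZ2B/b-H3(5-23)K14Ac complex (50 nM each) in PBS pH 7.4, 0.01% Tween-20 meets compound (up to 110 uM) for 30 min at RT before bead addition.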
JMJD2A Tudor = blocks the human JMJD2A Tudor domain | AID 504339 | AlphaScreen JMJD2A-Tudor / H3K4me3 peptide binding | Potency, µM (series often up to 114 µM), without a hit: at the top dose activity change, negative = inhibition, hits mostly inhibitors | 390,000 compounds, 4.4% hits; also: potency is read from the fitted curve at half-maximal effect; % is scaled to controls: 0 for no effect and ±100 for the full control effect; nearly all actives have a fitted effect of over 50% in size
Target sequence (O75164 whole entry, looked up, the tested form may be a part): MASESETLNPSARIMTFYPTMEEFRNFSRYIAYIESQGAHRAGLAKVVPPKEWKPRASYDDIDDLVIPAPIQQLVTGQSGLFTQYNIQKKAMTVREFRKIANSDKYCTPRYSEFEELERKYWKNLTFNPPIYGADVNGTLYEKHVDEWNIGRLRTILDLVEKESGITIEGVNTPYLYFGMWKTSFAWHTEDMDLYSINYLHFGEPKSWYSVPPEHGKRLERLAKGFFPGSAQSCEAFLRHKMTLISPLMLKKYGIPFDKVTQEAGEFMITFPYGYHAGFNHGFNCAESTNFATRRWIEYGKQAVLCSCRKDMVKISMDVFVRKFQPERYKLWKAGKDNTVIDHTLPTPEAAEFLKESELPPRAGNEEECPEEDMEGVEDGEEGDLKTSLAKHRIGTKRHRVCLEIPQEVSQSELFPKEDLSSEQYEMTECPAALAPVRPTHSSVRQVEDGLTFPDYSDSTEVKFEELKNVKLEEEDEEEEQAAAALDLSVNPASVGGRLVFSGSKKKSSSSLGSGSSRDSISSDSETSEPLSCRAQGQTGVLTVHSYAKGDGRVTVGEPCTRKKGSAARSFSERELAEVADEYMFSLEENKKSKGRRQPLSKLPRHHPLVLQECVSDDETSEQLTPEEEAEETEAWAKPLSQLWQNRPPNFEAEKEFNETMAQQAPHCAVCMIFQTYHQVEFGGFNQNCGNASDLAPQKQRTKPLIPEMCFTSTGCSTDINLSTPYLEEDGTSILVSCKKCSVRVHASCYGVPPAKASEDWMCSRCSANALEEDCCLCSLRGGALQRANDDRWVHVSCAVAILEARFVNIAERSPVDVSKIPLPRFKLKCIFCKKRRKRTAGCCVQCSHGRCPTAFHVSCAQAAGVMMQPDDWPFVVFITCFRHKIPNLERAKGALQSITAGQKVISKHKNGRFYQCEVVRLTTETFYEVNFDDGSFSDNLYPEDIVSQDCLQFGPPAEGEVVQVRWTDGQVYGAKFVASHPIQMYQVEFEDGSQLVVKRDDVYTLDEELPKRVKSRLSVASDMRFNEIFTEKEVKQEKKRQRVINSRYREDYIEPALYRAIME
HP1b chromo inh = blocks HP1-beta chromodomain binding to methylated histone tails. P83916. AlphaScreen HP1-beta / biotin-H3K9me3 peptide binding. Potency, µM (highest dose often 114 µM), for inactives: at the top dose activity change, negative = inhibition, usual class: inhibitors. 390,000 compounds, 0.56% hits. AID 540317; also: potency is read from the fitted curve at half-maximal effect; nearly all actives have a fitted effect of over 70% in size
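Compound inhibition of the preformed complex between 50 nM HP1-beta and 50 nM biotinylated H3K9me3 peptide was read by AlphaScreen. Buffer was PBS pH 7.4 with 0.01% Tween-20. Incubations ran 30 min at room temperature, with 10 ug/mL donor/acceptor beads.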
* = called active by the depositor; ? = inconclusive; nt = not tested or not shown; [ ] = remark or other dose. Unless noted, calls follow the shape of the dose curve; as a rule, active = well fitted inhibition curve with a large enough effect; inconclusive = small, poorly fitted or top-dose-only effect; inactive = no such curve, though single readings can be large or run the other way.

SMILES | G9a block | PI5P4Ka inh | L3MBTL1 inh | BAZ2B block | JMJD2A Tudor | HP1b chromo inh
O=C1Nc2ccccc2/C1=C/c1cnc[nH]1 | 44%[59 µM] | nt | -3% | ? | -18% | 17%
COc1ccc(-n2c(O)c(/C=C3\C=Nc4ccccc43)c(=O)[nH]c2=O)cc1 | nt | -5 | 6% | ? | -13% | 40%
CCC(=O)Nc1cccc(-c2nnc(SCC(=O)NCc3ccco3)n2C)c1 | 50µM* | 2 | 3% | -1% | -10% | 24%
O=C1Nc2ccccc2Oc2ccccc21 | nt | 1 | nt | nt | nt | nt
COCCN(CCOC)C(=O)CCn1c(=O)oc2ccccc21 | ? | 1 | ? | -4% | ? | 16%
O=C1NC(=O)C(=Cc2coc3ccccc3c2=O)C(=O)N1 | 35µM* | -77* | nt | nt | -22% | -2%
CN(C[C@H](Cc1ccccc1)N(C[C@H](Cc1ccccc1)N(CCC(C)(C)C)N=O)N=O)N=O | 2%[12.7 µM] | 4 | -6% | ? | ? | 37%
CCOC(=O)c1sc(/N=C/c2c(O)n(-c3cccc(C)c3)c(=O)[nH]c2=O)c(C#N)c1C | -20%[59 µM] | -21 | 4% | 1% | 50µM* | ?
O=c1[nH]c(=S)[nH]c(O)c1N=Nc1cccc(S(=O)(=O)N2CCOCC2)c1 | 50µM* | ? | 3% | -22% | -13% | 21%
O=c1c2ccccc2[nH]c(=S)n1-c1cccnc1 | nt | 2 | 12% | -2% | -6% | 55%
CCOc1ccc(N2C(=O)NC(=O)/C(=C/c3cnc(SC)nc3)C2=O)cc1 | 8.9µM* | -30 | nt | ? | ? | -38%
O=C(Nc1ccc(-c2nc3ccccc3c(=O)o2)cc1)c1ccco1 | 24%[59 µM] | -11 | -15% | -5% | -21% | 62%
CCOC(=O)c1c(-n2c(C)cc(C=C3C(=O)NC(=O)NC3=O)c2C)sc2c1CCCC2 | ? | -16 | 2% | 5% | 1% | 36%
COc1ccc(CN2CCN(c3ccccc3F)CC2)cc1O | 10µM* | 0 | nt | ? | 3.2µM* | ?
CCOC(=O)c1c(C)n(Cc2ccco2)c2ccc(O)cc12 | 8.9µM* | ? | nt | ? | -27% | 16%
CCCCNC(=O)C1CCCN(Cc2nc(-c3ccc(Cl)cc3)oc2C)C1 (stereo unspecified) | -24%[59 µM] | nt | nt | ? | -9% | 34%
Cc1ccc2c(c1)NP(=S)(Oc1ccccc1)N2 (stereo unspecified) | nt | -8 | nt | nt | -25% | -17%
Cc1ccc(-n2c(/C=C/c3cc(Br)cs3)nc3ccccc3c2=O)cc1C | 4%[59 µM] | nt | nt | -8% | -5% | 30%
CN1CCN(S(=O)(=O)c2cccc(C(=O)N3CCN(c4ccccc4F)CC3)c2)CC1 | 2µM* | -20 | -3% | 7% | -17% | 18%
COc1ccc2c3c([nH]c2c1)C(C)NCC3 (stereo unspecified) | -25%[12.7 µM] | -18 | -16% | ? | 50µM* | -13%
CCn1c(=O)oc2cc(NC(=O)CCl)ccc21 | ? | -6 | 2% | -23% | -14%[57.1 µM] | 25%
COP(=S)(OC)Oc1ccc(Sc2ccc(OP(=S)(OC)OC)cc2)cc1 | ? | -64* | nt | nt | 113% | 139%
CC1CCCCN1CC(=O)c1ccc2cc[nH]c2c1 (stereo unspecified) | 32µM* | -8 | nt | -10% | -28% | 15%
O=C1NC(=S)NC(=O)C1=Cc1ccc(OCc2ccccc2)cc1 | nt | -82* | nt | nt | 79µM* | -9%
CCc1ccc(CNCCc2c[nH]c3ccccc23)cc1 | ? | 0 | -16% | 2%[0.457 µM] | 35µM* | ?
SMILES | G9a block | PI5P4Ka inh | L3MBTL1 inh | BAZ2B block | JMJD2A Tudor | HP1b chromo inh
CCOC(=O)c1ccc(NC(=O)CSc2nc3c(cc2C#N)N2CCC3CC2)cc1 | 10%[59 µM] | nt | nt | -3% | 4% | 47%
CC(=O)Nc1ccc(N=Cc2c(O)n(Cc3ccco3)c(=O)[nH]c2=O)cc1 | 50µM* | ? | -15% | -27% | -25% | 37%
CCN(CC)CCOC(=O)C(C)(c1ccccc1)c1ccccc1 | -46%[12.7 µM] | nt | nt | nt | nt | nt
CC(C)(O)C1C2OC(=O)C1[C@]1(O)CC3O[C@@]34C(=O)OC2[C@@]14C (stereo partly specified) | -2%[2.33 µM] | nt | nt | nt | nt | nt
CCOc1ccc(CN(CCc2ccc3c(c2)OCO3)Cc2ccc(C)cc2)cc1 | ? | nt | nt | ? | 6.3µM* | ?
O=[N+]([O-])c1cc(-c2ccc([As](=O)(O)O)cc2)ccc1[As](=O)(O)O | 50µM* | nt | 22µM* | ? | nt | nt
CCC(=O)O[C@@](Cc1ccccc1)(c1ccccc1)[C@@H](C)CN(C)C | 25%[21.5 µM] | nt | nt | nt | nt | nt
COc1cc2c(cc1OC)-c1c(OC)c(OC)cc3c1[C@H](C2)[N+](C)(C)CC3 | 14µM* | -3 | 2% | -30% | ? | -6%
CCCN1CCC[C@@H]2Cc3n[nH]cc3C[C@H]21 | 22%[12.7 µM] | nt | nt | nt | nt | nt
CCS(=O)(=O)C1=NN2C(=N)/C(=C\c3ccc(OC(=O)c4ccco4)cc3)C(=O)N=C2S1 | 40µM* | -4 | nt | ? | -1% | 34%
O=C1NC(=O)N(Cc2ccccc2)C(=O)/C1=C\c1ccco1 | 35µM* | -86* | ? | 40µM* | ? | ?
Cn1c(O)c(/C=N/N2CCOCC2)c(=O)n(-c2ccccc2)c1=S | -39% | -6 | -7% | -17% | -24% | 16%
Cc1ccc(C)c(N2CCN(C(=O)C3CCN(Cc4nc(-c5cccc(Cl)c5)oc4C)CC3)CC2)c1 | ? | nt | nt | 8.9µM* | 40µM* | -23%
COc1ccc(OC)c(CNCCc2ccc(OC)c(OC)c2)c1 | nt | 2 | -2% | ? | 18µM* | -33%
O=C1NC(=O)C(=CCc2ccccc2)C(=O)N1 | nt | ? | nt | nt | -8% | 62%
C[C@H]1CC[C@@H]2[C@@H](C)[C@H]3C(C[C@H]4C5CC[C@H]6C[C@@H](O)CC[C@]6(C)C5CC[C@]34C)N2C1 (stereo partly specified) | nt | nt | nt | nt | -6% | 36%
NCCNCCNCCNCCN | 56%[59 µM] | nt | nt | nt | nt | nt
